Laboratory results reported in the supplement of paper PMC12532568.
Structures can show the parent of a compound that is named as a salt.

Each compound was assayed on Danio rerio larvae Tg(actc1b:ZsGreen-LC3), 3 dpf (assay: LC3 puncta relative area vs vehicle, with NH4Cl (autophagic flux) (log2 fold change); higher = more autophagy). Conditions: 10 µM; treatment time 16 h; NH4Cl: + 100 mM, 4 h.
Procedure: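 Transgenic Tg(actc1b:ZsGreen-map1lc3) zebrafish larvae (2 dpf) were treated for 16 h with Tocris library compounds at 10 µM (n = 12 larvae per compound). Skeletal-muscle LC3 puncta area relative to body area was measured by high-content confocal imaging before and after 4 h of 100 mM NH4Cl (autophagic flux), normalised to vehicle (DMSO), and reported as log2 fold change.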
In the case of O=C(NCCCN1CCCCCC1)C(c1ccccc1)C1CCCCC1 (stereo not given), the “LC3 puncta (log2)” value is reported as -0.114.
For N[C@@H](CSS(=O)(=O)O)C(=O)O [S-Sulfo-L-cysteine sodium salt], the “LC3 puncta (log2)” value was 0.324.
For CC(C)[C@H]1CC[C@H](C(=O)N[C@H](Cc2ccccc2)C(=O)O)CC1 [Nateglinide], the “LC3 puncta (log2)” value was 0.54.
CC(C)NCC(O)COc1cccc2ccccc12 (stereo not given) [Propranolol hydrochloride] was tested, and the “LC3 puncta (log2)” value was 1.08.
CC(C)NC[C@@H](O)COc1cccc2ccccc12 [(R)-(+)-Propranolol hydrochloride] was tested, and the “LC3 puncta (log2)” value was -0.318.
For O=[N+]([O-])c1cc2nc(O)c(O)nc2cc1[N+](=O)[O-], the “LC3 puncta (log2)” value was 0.11.
N[C@H](C(=O)O)c1cc(O)cc(O)c1 was tested, and the “LC3 puncta (log2)” value was 0.736.
In the case of c1ccc(CN2CCC3(CCc4ccccc43)CC2)cc1 [L-693,403 maleate], the “LC3 puncta (log2)” value is reported as 0.655.
For c1ccc2sc(N3CCN(Cc4ccc5c(c4)OCO5)CC3)nc2c1 [2-[1-(4-Piperonyl)piperazinyl]benzothiazole], the “LC3 puncta (log2)” value was 0.593.
With COc1cc2nc(N3CCN(C(=O)c4ccco4)CC3)nc(N)c2cc1OC [Prazosin hydrochloride] the “LC3 puncta (log2)” value was 0.478.
With CN1CCC(=C2c3ccccc3CC(=O)c3sccc32)CC1 [Ketotifen fumarate] the “LC3 puncta (log2)” value was 0.874.
In the case of O=C(O)c1cc(=O)c2ccccc2[nH]1 [Kynurenic acid], the “LC3 puncta (log2)” value is reported as -0.156.
With NC(N)=Nc1ccc(Cl)cc1 [4-Chlorophenylguanidine hydrochloride] the “LC3 puncta (log2)” value was 0.148.
N[C@H]1CCN(O)C1=O was tested, and the “LC3 puncta (log2)” value was 0.023.
CC(C)CC(NC(=O)OCC1c2ccccc2-c2ccccc21)C(=O)O (stereo not given) was tested, and the “LC3 puncta (log2)” value was 0.569.
For CN(C)CCCCSC(=N)N, the “LC3 puncta (log2)” value was 0.383.
For C=C1C(=O)O[C@H]2[C@H]1CC/C(C)=C/CC[C@@]1(C)O[C@@H]21 [Parthenolide], the “LC3 puncta (log2)” value was 0.46.
For O=C(O)C1=CCCNC1 [Guvacine hydrochloride], the “LC3 puncta (log2)” value was 0.136.
CCCCCCN(CCCCCC)C(=O)Cc1c(-c2ccc(F)cc2)[nH]c2ccccc12 was tested, and the “LC3 puncta (log2)” value was 0.295.
With Cc1ccc(/C(=C\CN2CCCC2)c2ccccn2)cc1 [trans-Triprolidine hydrochloride] the “LC3 puncta (log2)” value was -0.196.
CCN(CC)CCOc1ccc(Cc2ccccc2)cc1 [DPPE fumarate] was tested, and the “LC3 puncta (log2)” value was 0.857.
For CC(C)NC[C@H](O)COc1cccc2ccccc12 [(S)-(-)-Propranolol hydrochloride], the “LC3 puncta (log2)” value was 1.09.
O=C(O)c1cccnc1C(=O)O [Quinolinic acid] was tested, and the “LC3 puncta (log2)” value was 0.453.
O=c1nc2ccccc2c2n1CC(CN1CCN(c3ccccc3)CC1)N2 (stereo not given) was tested, and the “LC3 puncta (log2)” value was 0.259.
In the case of c1ccc2nc(C3=NCCN3)cnc2c1 [BU 239 hydrochloride], the “LC3 puncta (log2)” value is reported as 0.0532.
In the case of COc1ccc([C@@H]2Sc3ccccc3N(CCN(C)C)C(=O)[C@@H]2OC(C)=O)cc1 [Diltiazem hydrochloride], the “LC3 puncta (log2)” value is reported as 0.194.
For S=C(S)N1CCCC1 [Pyrrolidinedithiocarbamate ammonium], the “LC3 puncta (log2)” value was 0.71.
In the case of CC12CC3CC(C)(C1)CC(N)(C3)C2 [Memantine hydrochloride], the “LC3 puncta (log2)” value is reported as 0.723.
In the case of CC(CCCCC(=O)Nc1ccc(C(F)(F)F)cc1)NCCc1cnc[nH]1 (stereo not given) [HTMT dimaleate], the “LC3 puncta (log2)” value is reported as 0.469.
C1COC(NC(C2CC2)C2CC2)=N1 [Rilmenidine hemifumarate] was tested, and the “LC3 puncta (log2)” value was 0.305.
For CN1CCN(C2=Cc3ccccc3Oc3ccc(Cl)cc32)CC1, the “LC3 puncta (log2)” value was 0.934.
With COc1ccc(CCN(C)CCc2ccc(OC)c(OC)c2)cc1OC [YS-035 hydrochloride] the “LC3 puncta (log2)” value was 0.374.
With Cc1ccc(OCC(O)C(C)NC(C)C)c2c1CCC2 (stereo not given) [ICI 118,551 hydrochloride] the “LC3 puncta (log2)” value was 0.592.
CCCCOc1cc(CC2CNC(=O)N2)ccc1OC (stereo not given) was tested, and the “LC3 puncta (log2)” value was 0.0673.
CCOC(=O)C1=C[C@]2(CC)CCCN3CCc4c(n1c1ccccc41)[C@@H]32 [Vinpocetine] was tested, and the “LC3 puncta (log2)” value was 1.
In the case of CC#CCOC(=O)C1=CCCN(C)C1 [Arecaidine but-2-ynyl ester tosylate], the “LC3 puncta (log2)” value is reported as 0.452.
Fc1ccc(C(c2ccc(F)cc2)N2CCN(C/C=C/c3ccccc3)CC2)cc1 [Flunarizine dihydrochloride] was tested, and the “LC3 puncta (log2)” value was 0.536.
For CC(=O)N1CCN(C)CC1 [1-Acetyl-4-methylpiperazine hydrochloride], the “LC3 puncta (log2)” value was 0.372.
COc1cc2c(CCNC(C)=O)c[nH]c2cc1Cl [6-Chloromelatonin] was tested, and the “LC3 puncta (log2)” value was 0.198.
With N[C@H](C(=O)O)c1ccc(C(=O)O)c(O)c1 [(S)-4-Carboxy-3-hydroxyphenylglycine] the “LC3 puncta (log2)” value was -0.0785.
